# In the supplement of paper PMC8728848:
# About 410 targets per protein were measured; listed, in parts, are those with the strongest signals and a random draw of the rest.
# B1: PX9916F-bfa-443-24-443 (Bacteroides fragilis) (protein)
# chain: DIRPVGSVIPQTAEEYRALLARAYLNVPNDRGLACLRSDEMLVNDNEYDRNSYGDIERWNDVSPFPGTSQFTWSNFYNVLFIANQVIESQKEITEGTPEVVNQLVGEAHLLRAYLHFVLVNLHGQPYTKSGALNSKSIPLKLDTDLEKTLGRNTVEEVYTSILSDIEHARELINKEKWETVFSYRFNVLSVDALQSRVSLYMGAWPKCLESAEAVLAKKSVLVDMNETPLALPNHFESVESITALEQVMGSSVNNAVWVPATFLALYQEGDKRLAAYFAAPDENGNRKSSKGGKREFSCTFRVGELYLNAAEAAANMDKLPHARMRLLELMRKRYTPEAYDKKENAVNVMDKNALISEILNERARELAFEGHRWFDLRRTTRPRMVKVLQGKTYILEQDDPRYTIPIPRDAIAANPGLAN
# Legend:
# Assay in all cases: glycan array binding signal (z-score within array); higher = stronger binding
# Conditions in all cases: glycan notation: IUPAC condensed, linker removed
# [1] = target: Gal(b1-4)GlcNAc(b1-2)[Gal(b1-4)GlcNAc(b1-4)]Man(a1-3)[Gal(b1-4)GlcNAc(b1-2)[Gal(b1-4)GlcNAc(b1-6)]Man(a1-6)]Man(b1-4)GlcNAc(b1-4)GlcNAc
# How it was run: (§1)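 Arrays were curated from the Consortium for Functional Glycomics database, 3228 in total, and kept only where the protein sequence was available. Binding is expressed as a within-array Z-score. This score was averaged across arrays of the same protein sequence at different concentrations or buffers and across linkers, and negative values can be read as non-binding.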
# [2] = target: Gal(b1-4)GlcNAc(b1-3)Gal(b1-4)GlcNAc(b1-2)Man(a1-3)[Gal(b1-4)GlcNAc(b1-3)Gal(b1-4)GlcNAc(b1-2)Man(a1-6)]Man(b1-4)GlcNAc(b1-4)[Fuc(a1-6)]GlcNAc
# How it was run: as §1
# [3] = target: Gal(b1-4)GlcNAc(b1-3)Gal(b1-4)GlcNAc(b1-3)Gal(b1-4)GlcNAc(b1-2)Man(a1-3)[Gal(b1-4)GlcNAc(b1-3)Gal(b1-4)GlcNAc(b1-3)Gal(b1-4)GlcNAc(b1-2)Man(a1-6)]Man(b1-4)GlcNAc(b1-4)[Fuc(a1-6)]GlcNAc
# How it was run: as §1
# [4] = target: GalNAc(b1-3)Gal(a1-4)Gal(b1-4)GlcNAc(b1-3)Gal(b1-4)Glc
# How it was run: as §1
# [5] = target: GalNAc(b1-4)GlcNAc6S
# How it was run: as §1
# [6] = target: GlcA(b1-6)Gal
# How it was run: as §1
# [7] = target: GlcNAc(b1-2)Man(a1-3)[GlcNAc(b1-2)Man(a1-6)]Man(b1-4)GlcNAc(b1-4)GlcNAc
# How it was run: as §1
# [8] = target: GlcNAc(b1-2)[GlcNAc(b1-4)]Man(a1-3)[GlcNAc(b1-4)][GlcNAc(b1-2)[GlcNAc(b1-6)]Man(a1-6)]Man(b1-4)GlcNAc(b1-4)[Fuc(a1-6)]GlcNAc
# How it was run: as §1
# [9] = target: GlcNAc(b1-3)Gal(b1-4)Glc
# How it was run: as §1
# [10] = target: GlcNAc(b1-3)Gal(b1-4)GlcNAc(b1-3)Gal(b1-4)GlcNAc(b1-2)[GlcNAc(b1-3)Gal(b1-4)GlcNAc(b1-3)Gal(b1-4)GlcNAc(b1-6)]Man(a1-6)[GlcNAc(b1-3)Gal(b1-4)GlcNAc(b1-3)Gal(b1-4)GlcNAc(b1-2)Man(a1-3)]Man(b1-4)GlcNAc(b1-4)[Fuc(a1-6)]GlcNAc
# How it was run: as §1
# [11] = target: GlcNAc(b1-3)Gal(b1-4)GlcNAc(b1-3)Gal(b1-4)GlcNAc(b1-3)Gal(b1-4)GlcNAc(b1-2)Man(a1-3)[GlcNAc(b1-3)Gal(b1-4)GlcNAc(b1-3)Gal(b1-4)GlcNAc(b1-3)Gal(b1-4)GlcNAc(b1-2)Man(a1-6)]Man(b1-4)GlcNAc(b1-4)GlcNAc
# How it was run: as §1
# [12] = target: GlcNAc(b1-3)Gal(b1-4)GlcNAc(b1-3)Gal(b1-4)GlcNAc(b1-3)Gal(b1-4)GlcNAc(b1-3)Gal(b1-4)GlcNAc(b1-2)Man(a1-3)[GlcNAc(b1-3)Gal(b1-4)GlcNAc(b1-3)Gal(b1-4)GlcNAc(b1-3)Gal(b1-4)GlcNAc(b1-3)Gal(b1-4)GlcNAc(b1-2)Man(a1-6)]Man(b1-4)GlcNAc(b1-4)[Fuc(a1-6)]GlcNAc
# How it was run: as §1
# [13] = target: GlcNAc(b1-3)[GlcNAc(b1-6)]GalNAc
# How it was run: as §1
# [14] = target: GlcNAc(b1-4)GlcNAc
# How it was run: as §1
# [15] = target: GlcNAc6S(b1-3)Gal(b1-4)GlcNAc
# How it was run: as §1
# [16] = target: Man(a1-3)[Man(a1-6)]Man(a1-6)[Man(a1-2)Man(a1-3)]Man(b1-4)GlcNAc(b1-4)GlcNAc
# How it was run: as §1
# [17] = target: Neu5Ac(a2-3)Gal(b1-3)GalNAc(b1-3)Gal(a1-4)Gal(b1-4)Glc
# How it was run: as §1
# [18] = target: Neu5Ac(a2-3)Gal(b1-3)GlcNAc
# How it was run: as §1
# [19] = target: Neu5Ac(a2-3)Gal(b1-3)GlcNAc(b1-2)Man
# How it was run: as §1
# [20] = target: Neu5Ac(a2-3)Gal(b1-4)Glc
# How it was run: as §1
# [21] = target: Neu5Ac(a2-3)Gal(b1-4)GlcNAc(b1-2)Man(a1-3)[GlcNAc(b1-4)][Neu5Ac(a2-3)Gal(b1-4)GlcNAc(b1-2)Man(a1-6)]Man(b1-4)GlcNAc(b1-4)GlcNAc
# How it was run: as §1
# [22] = target: Neu5Ac(a2-3)Gal(b1-4)GlcNAc(b1-6)GalNAc
# How it was run: as §1
# [23] = target: Neu5Ac(a2-3)[Neu5Ac(a2-6)]GalNAc
# How it was run: as §1
# [24] = target: Neu5Ac(a2-8)Neu5Ac
# How it was run: as §1
# [25] = target: Neu5Ac(a2-8)Neu5Ac(a2-8)Neu5Ac(a2-3)[GalNAc(b1-4)]Gal(b1-4)Glc
# How it was run: as §1
# [26] = target: Neu5Gc(a2-8)Neu5Gc(a2-6)Gal(b1-4)GlcNAc
# How it was run: as §1
binder,measurement,setting,value
B1,glycan array binding signal (z-score),[1],-0.78
same,glycan array binding signal (z-score),[2],0.44
same,glycan array binding signal (z-score),[3],2.81
same,glycan array binding signal (z-score),[4],0.078
same,glycan array binding signal (z-score),[5],0.581
same,glycan array binding signal (z-score),[6],2.71
same,glycan array binding signal (z-score),[7],-0.266
same,glycan array binding signal (z-score),[8],-1.61
same,glycan array binding signal (z-score),[9],-0.475
same,glycan array binding signal (z-score),[10],-0.316
same,glycan array binding signal (z-score),[11],2.55
same,glycan array binding signal (z-score),[12],-0.064
same,glycan array binding signal (z-score),[13],-0.249
same,glycan array binding signal (z-score),[14],0.138
same,glycan array binding signal (z-score),[15],0.017
same,glycan array binding signal (z-score),[16],1.23
same,glycan array binding signal (z-score),[17],0.297
same,glycan array binding signal (z-score),[18],-0.376
same,glycan array binding signal (z-score),[19],4.28
same,glycan array binding signal (z-score),[20],0.058
same,glycan array binding signal (z-score),[21],-1.31
same,glycan array binding signal (z-score),[22],-0.155
same,glycan array binding signal (z-score),[23],-0.772
same,glycan array binding signal (z-score),[24],1.37
same,glycan array binding signal (z-score),[25],-0.695
same,glycan array binding signal (z-score),[26],-0.576
